Inconclusive results are not listed. Calls of active or inactive are those of the source. The calls were made as follows, unless noted: active = hit-call score of the fitted dose curve at least 0.9, where 1 is the maximum; inactive = score below 0.9.
What was measured:
[1] = read-out: Monocyte Chemoattractant Protein-1 (MCP1), CCL2 (gene 6347); assay: BSK_LPS_MCP1: BioMAP Diversity Plus: LPS Assay for Monocyte Chemoattractant Protein-1 (MCP1) Biomarker Activity (AID 2283081); conditions: primary human HUVEC with PBMC; actives raise or lower the signal;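 as to AC50: co-culture stimulated with LPS; secreted MCP-1 protein quantified by ELISA in culture supernatant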
Outline: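 Secreted MCP-1 read by ELISA at 24 h post-dosing in an LPS-activated co-culture of endothelial cells with peripheral blood mononuclear cells. Fits run in both directions, DMSO as baseline; parallel SRB staining tracks overt cytotoxicity.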

[2] = BSK_LPS_PGE2: BioMAP Diversity Plus: LPS Assay for Prostaglandin E2 (PGE2) Biomarker Activity (AID 2283082); conditions: primary human HUVEC with PBMC; actives raise or lower the signal;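 as to AC50: secreted prostaglandin E2 measured by ELISA in LPS-stimulated co-culture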
Outline: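 LPS-activated HUVEC/PBMC co-culture; cmpd dosed, 24 h; PGE2 by ELISA; bidirectional fit vs DMSO; SRB (0.1%, TCA-fixed, 560 nm) in parallel plates for overt cytotox.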

[3] = read-out: Macrophage colony-stimulating factor (MCSF), CSF1 (gene 1435); assay: BSK_LPS_MCSF: BioMAP Diversity Plus: LPS Assay for Macrophage colony-stimulating factor (MCSF) Biomarker Activity (AID 2283083); conditions: primary human HUVEC with PBMC; actives raise or lower the signal
Outline: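 Bidirectional fitting against DMSO was applied to M-CSF levels read by ELISA at 24 h post-dose. The system pairs human umbilical vein endothelium with peripheral blood mononuclear cells; parallel SRB staining tracked cytotoxicity.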

[4] = read-out: Tissue Factor, F3 (gene 2152); assay: BSK_LPS_TissueFactor: BioMAP Diversity Plus: LPS Assay for Tissue Factor Biomarker Activity (AID 2283084); conditions: primary human HUVEC with PBMC; actives raise or lower the signal
Outline: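 Compound was added to an endothelial cell/PBMC co-culture, and after 24 h tissue factor (CD142) was read by ELISA. Gain or loss of signal was fitted against a DMSO baseline, and parallel SRB staining (560 nm) tracked overt cytotoxicity.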

[5] = read-out: Vascular cell adhesion molecule 1 (VCAM1), VCAM1 (gene 7412); assay: BSK_LPS_VCAM1: BioMAP Diversity Plus: LPS Assay for Vascular cell adhesion molecule 1 (VCAM1) Biomarker Activity (AID 2283086); conditions: primary human HUVEC with PBMC; actives raise or lower the signal
Outline: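 HUVEC + PBMC co-culture, LPS system; compound 24 h; VCAM-1 by ELISA; bidirectional fit vs DMSO control; parallel SRB (0.1%, TCA-fixed, 560 nm) for cytotoxicity.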

CD38, CD38 (gene 952) = assay: BSK_SAg_CD38: BioMAP Diversity Plus: SAg Assay for CD38 Biomarker Activity (AID 2283087); conditions: primary human HUVEC with PBMC; actives raise or lower the signal
Outline: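 Human HUVEC plus PBMC co-culture stimulated with superantigen; CD38 measured by ELISA 24 h after chemical dosing. Fluorescence read-out, bidirectional fit against DMSO; cytotoxicity tracked in parallel by SRB and Alamar Blue.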

CD40, CD40 (gene 958) = assay: BSK_SAg_CD40: BioMAP Diversity Plus: SAg Assay for CD40 Biomarker Activity (AID 2283088); conditions: primary human HUVEC with PBMC; actives raise or lower the signal
Outline: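 CD40 is measured by fluorescence ELISA in an endothelial/PBMC primary human co-culture at 24 h post-dose. Fitting is bidirectional, DMSO baseline. Parallel SRB staining (560 nm) flags cytotoxicity.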

CD69, CD69 (gene 969) = assay: BSK_SAg_CD69: BioMAP Diversity Plus: SAg Assay for CD69 Biomarker Activity (AID 2283089); conditions: primary human HUVEC with PBMC; actives raise or lower the signal;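 as to AC50: cell surface CD69 protein quantified by ELISA with fluorescence detection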
Outline: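 ELISA, fluorescence read-out: CD69 on human umbilical vein endothelial cell + PBMC co-culture, 24 h post-dosing. Gain or loss of signal fitted bidirectionally against DMSO baseline.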

[6] = read-out: Monocyte Chemoattractant Protein-1 (MCP1), CCL2 (gene 6347); assay: BSK_SAg_MCP1: BioMAP Diversity Plus: SAg Assay for Monocyte Chemoattractant Protein-1 (MCP1) Biomarker Activity (AID 2283090); conditions: primary human HUVEC with PBMC; actives raise or lower the signal
Outline: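 MCP-1 levels in the endothelial–PBMC SAg co-culture were quantified by ELISA at 24 h post-dosing; both increases and decreases versus DMSO scored. Cytotoxicity monitored by SRB total protein in parallel cultures.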

[7] = read-out: E-selectin (Homo sapiens) (UniProt P16581); assay: BSK_SAg_Eselectin: BioMAP Diversity Plus: SAg Assay for Eselectin Biomarker Activity (AID 2283091); conditions: primary human HUVEC with PBMC; actives raise or lower the signal
Outline: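 Cell-surface E-selectin is read by ELISA at 24 h in the SAg co-culture of HUVEC and PBMC. Curves are fitted in both directions relative to DMSO. Parallel SRB total-protein staining tracks overt toxicity.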

[8] = read-out: Monokine induced gamma interferon (MIG), CXCL9 (gene 4283); assay: BSK_SAg_MIG: BioMAP Diversity Plus: SAg Assay for Monokine induced gamma interferon (MIG) Biomarker Activity (AID 2283092); conditions: primary human HUVEC with PBMC; actives raise or lower the signal
Outline: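 ELISA readout of MIG/CXCL9; primary human umbilical vein endothelial cells co-cultured with peripheral blood mononuclear cells; 24 h post-dose; gain/loss fit vs DMSO baseline.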

[9] = BSK_SAg_PBMCCytotoxicity: PBMC Cytotoxicity Assessment in the BioMAP Diversity Plus: SAg Assay (AID 2283093); conditions: primary human HUVEC with PBMC;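 also: PBMC viability measured as Alamar Blue reduction fluorescence at 546/580 nm; fitted both ways against DMSO so a hit may be loss or gain of signal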;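 as to AC50: PBMC superantigen activated with SEB plus TSST-1 one hour after compound addition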
Outline: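 Compound added to 75,000 PBMC/well for 1 h; SEB and TSST-1 then added at 20 ng/mL final each; 90 h incubation; Alamar Blue 6 h; read 546/580 nm ex/em. Activity fitted bidirectionally relative to DMSO baseline.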

[10] = read-out: Interleukin-8 (IL8), CXCL8 (gene 3576); assay: BSK_SAg_IL8: BioMAP Diversity Plus: SAg Assay for Interleukin-8 (IL8) Biomarker Activity (AID 2283094); conditions: primary human HUVEC with PBMC; actives raise or lower the signal
Outline: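 ELISA read-out of IL-8 in a primary human vascular co-culture (umbilical vein endothelium plus PBMC), taken 24 h after compound addition. Values derive from bidirectional fits against DMSO negative controls.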

[11] = BSK_SAg_Proliferation: Cell Proliferation Assessment in the BioMAP Diversity Plus: SAg Assay (AID 2283095); conditions: primary human HUVEC with PBMC;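 also: relative cell number as total protein by SRB absorbance in sub-confluent culture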
Outline: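 Cells (endothelium plus PBMC, human primary) were dosed with chemical, cultured 96 h, fixed in 10% TCA and stained with 0.1% SRB. Absorbance at 560 nm gave relative protein, fitted bidirectionally relative to DMSO.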

[12] = BSK_SAg_SRB: Viability Assessment in the BioMAP Diversity Plus: SAg Assay (AID 2283096); conditions: primary human HUVEC with PBMC;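 also: cells read one day after compound addition; hits may be either gain or loss of signal compared with DMSO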
Outline: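 Total protein by sulforhodamine B staining, 24 h after dosing, in HUVEC–PBMC co-culture; DMSO-referenced bidirectional fitting.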

[13] = target: human CYP2A6, CYP2A6 (gene 1548) (UniProt P11509); assay: NVS_ADME_hCYP2A6: NovaScreen (NVS) CYP450-related Enzyme Activity (ADME) Assay for human CYP2A6 (AID 2283099; active = hit-call score of the fitted dose curve at least 0.9, where 1 is the maximum)
Outline: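 Compounds screened at 10 uM (duplicate) and, if active, titrated to a 20 uM top concentration against insect-cell-expressed CYP2A6. Loss of fluorescent product signal after 0.5 h, relative to acetonitrile baseline, indicates inhibition.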

[14] = target: human CYP2B6, CYP2B6 (gene 1555) (UniProt P20813); assay: NVS_ADME_hCYP2B6: NovaScreen (NVS) CYP450-related Enzyme Activity (ADME) Assay for human CYP2B6 (AID 2283101; active = hit-call score of the fitted dose curve at least 0.9, where 1 is the maximum)
Outline: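 Fluorescence-based enzyme activity of recombinant human CYP2B6, measured 1 h post-dose against acetonitrile vehicle baseline. Screened at a single concentration of 10 uM in duplicate before concentration-response follow-up.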

[15] = target: human CYP1A1, CYP1A1 (gene 1543) (UniProt P04798); assay: NVS_ADME_hCYP1A1: NovaScreen (NVS) CYP450-related Enzyme Activity (ADME) Assay for human CYP1A1 (AID 2283100; active = hit-call score of the fitted dose curve at least 0.9, where 1 is the maximum)
Outline: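 Chemicals were first tested in duplicate at 10 uM, and those passing a 30% inhibition threshold were rerun as concentration series topping at 20 uM. Fluorescence read-out of recombinant enzyme turnover after 1 h, relative to acetonitrile.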

Measured: AC50

Chain of E-selectin (Homo sapiens) (P16581 whole entry, looked up): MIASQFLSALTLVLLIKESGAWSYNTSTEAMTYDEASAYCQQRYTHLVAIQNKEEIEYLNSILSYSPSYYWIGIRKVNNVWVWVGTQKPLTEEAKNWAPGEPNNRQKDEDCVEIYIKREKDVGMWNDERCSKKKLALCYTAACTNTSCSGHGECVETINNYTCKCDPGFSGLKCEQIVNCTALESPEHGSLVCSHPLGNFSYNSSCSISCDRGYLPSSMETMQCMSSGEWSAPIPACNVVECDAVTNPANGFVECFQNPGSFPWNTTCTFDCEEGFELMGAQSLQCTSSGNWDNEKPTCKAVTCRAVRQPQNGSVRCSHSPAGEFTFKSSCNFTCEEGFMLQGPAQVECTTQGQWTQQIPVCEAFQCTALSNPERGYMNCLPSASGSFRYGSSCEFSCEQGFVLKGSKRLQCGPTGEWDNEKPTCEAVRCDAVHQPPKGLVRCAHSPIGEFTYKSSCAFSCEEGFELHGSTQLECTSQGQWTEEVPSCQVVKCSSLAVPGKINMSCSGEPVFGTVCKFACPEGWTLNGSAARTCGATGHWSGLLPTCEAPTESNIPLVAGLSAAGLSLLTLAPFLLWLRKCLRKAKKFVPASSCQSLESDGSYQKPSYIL
Chain of human CYP2A6, CYP2A6 (gene 1548) (P11509 whole entry, looked up): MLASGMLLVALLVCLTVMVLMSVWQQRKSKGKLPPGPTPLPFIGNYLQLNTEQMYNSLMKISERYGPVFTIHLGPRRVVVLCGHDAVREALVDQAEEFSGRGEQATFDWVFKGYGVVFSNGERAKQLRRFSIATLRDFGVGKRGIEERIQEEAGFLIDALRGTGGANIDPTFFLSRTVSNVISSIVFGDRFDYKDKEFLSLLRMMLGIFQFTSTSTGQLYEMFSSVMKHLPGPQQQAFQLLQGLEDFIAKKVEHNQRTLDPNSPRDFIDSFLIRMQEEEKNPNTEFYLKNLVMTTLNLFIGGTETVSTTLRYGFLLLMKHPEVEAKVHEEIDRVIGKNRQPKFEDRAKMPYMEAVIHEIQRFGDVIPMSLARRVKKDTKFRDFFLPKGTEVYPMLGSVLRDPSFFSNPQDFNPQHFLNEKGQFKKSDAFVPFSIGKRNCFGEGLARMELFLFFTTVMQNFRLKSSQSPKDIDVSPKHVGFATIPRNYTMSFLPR
Chain of human CYP1A1, CYP1A1 (gene 1543) (P04798 whole entry, looked up): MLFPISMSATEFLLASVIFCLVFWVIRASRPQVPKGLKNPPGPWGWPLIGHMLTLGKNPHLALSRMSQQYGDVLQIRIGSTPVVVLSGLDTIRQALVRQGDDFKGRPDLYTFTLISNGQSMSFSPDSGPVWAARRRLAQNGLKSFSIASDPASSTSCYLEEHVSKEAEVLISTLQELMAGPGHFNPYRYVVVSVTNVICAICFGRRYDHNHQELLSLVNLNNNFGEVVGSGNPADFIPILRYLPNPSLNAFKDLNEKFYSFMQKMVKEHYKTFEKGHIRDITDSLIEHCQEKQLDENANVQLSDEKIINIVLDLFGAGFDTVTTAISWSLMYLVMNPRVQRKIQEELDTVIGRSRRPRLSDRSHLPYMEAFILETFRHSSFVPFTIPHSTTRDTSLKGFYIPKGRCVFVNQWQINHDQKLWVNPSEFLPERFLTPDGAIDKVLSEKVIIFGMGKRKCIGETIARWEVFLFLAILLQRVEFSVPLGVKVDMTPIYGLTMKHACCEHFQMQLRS
Chain of human CYP2B6, CYP2B6 (gene 1555) (P20813 whole entry, looked up): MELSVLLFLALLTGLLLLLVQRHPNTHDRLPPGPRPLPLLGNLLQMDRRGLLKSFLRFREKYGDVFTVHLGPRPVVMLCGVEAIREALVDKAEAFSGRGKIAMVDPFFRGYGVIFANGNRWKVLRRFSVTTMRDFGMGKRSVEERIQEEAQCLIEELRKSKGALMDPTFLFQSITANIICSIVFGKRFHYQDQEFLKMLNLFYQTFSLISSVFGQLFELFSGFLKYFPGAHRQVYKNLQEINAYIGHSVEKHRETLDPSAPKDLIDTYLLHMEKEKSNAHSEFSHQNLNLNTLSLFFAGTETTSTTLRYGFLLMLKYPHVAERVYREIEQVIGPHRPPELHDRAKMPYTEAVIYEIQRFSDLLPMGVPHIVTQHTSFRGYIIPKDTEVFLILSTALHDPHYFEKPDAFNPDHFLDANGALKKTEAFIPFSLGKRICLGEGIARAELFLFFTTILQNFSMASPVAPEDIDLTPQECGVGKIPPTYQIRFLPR

CCCOC(=O)c1ccc(O)cc1
inactive: [1] | [3] | [4] | [5] | CD38, CD38 (gene 952) | CD40, CD40 (gene 958) | CD69, CD69 (gene 969) | [6] | [7] | [8] | [9] | [10] | [11] | [12] | [13] | [14]
active: [2] 9.7 µM

CCCCCCCCC(=O)O
inactive: [1] | [2] | [3] | [4] | [5] | CD38, CD38 (gene 952) | CD40, CD40 (gene 958) | [6] | [7] | [9] | [10] | [11] | [12]

CCc1ccc(CCOc2ccc(CC3SC(=O)NC3=O)cc2)nc1 (configuration not stated)
active: [11] 7.06 µM
inactive: [1] | [2] | [3] | [4] | [5] | CD38, CD38 (gene 952) | CD40, CD40 (gene 958) | CD69, CD69 (gene 969) | [6] | [7] | [8] | [9] | [10] | [12]

CC(O)CO (configuration not stated)
inactive: [1] | [2] | [3] | [4] | [5] | CD38, CD38 (gene 952) | CD40, CD40 (gene 958) | CD69, CD69 (gene 969) | [6] | [7] | [8] | [9] | [10] | [11] | [12]

CC(=O)NC1(c2cccc(F)c2)CCN(CC[C@@]2(c3ccc(Cl)c(Cl)c3)CN(c3ccccc3)C(=O)CO2)CC1
inactive: [2] | [3] | [4] | [7] | [8] | [11] | [13] | [15]
active: [1] 16.6 µM | [5] 16.6 µM | CD38, CD38 (gene 952) 26.7 µM | CD40, CD40 (gene 958) 30.5 µM | CD69, CD69 (gene 969) 25.2 µM | [6] 27.5 µM | [9] 24.7 µM | [10] 6.76 µM | [12] 24.6 µM

CCCCCCCC(=O)O
inactive: [1] | [2] | [3] | [4] | [5] | CD38, CD38 (gene 952) | CD40, CD40 (gene 958) | CD69, CD69 (gene 969) | [6] | [7] | [9] | [10] | [11] | [12]

c1ccc2c(c1)ccc1ccccc12
inactive: [1] | [2] | [3] | [4] | [5] | CD38, CD38 (gene 952) | CD40, CD40 (gene 958) | CD69, CD69 (gene 969) | [6] | [7] | [9] | [10] | [11] | [12]

CCc1nn(C2CCCCC2)c2cc(C3(C#N)CCC(C(=O)O)CC3)ccc12 (configuration not stated)
inactive: [2] | [4] | [9]
active: [1] 10.1 µM | [3] 1.85 µM | [5] 2.43 µM | CD38, CD38 (gene 952) 20 µM | CD40, CD40 (gene 958) 10.6 µM | CD69, CD69 (gene 969) 5.47 µM | [6] 4.61 µM | [7] 1.78 µM | [10] 2.73 µM | [11] 12.5 µM | [12] 11.5 µM

COC(=O)CCCCC(=O)OC
inactive: [1] | [2] | [3] | [4] | [5] | CD38, CD38 (gene 952) | CD40, CD40 (gene 958) | CD69, CD69 (gene 969) | [6] | [7] | [9] | [10] | [11] | [12]

ClC1=C(Cl)C(Cl)(Cl)C(Cl)=C1Cl
active: [1] 12.3 µM | [2] 11.6 µM | [3] 9.94 µM | [4] 9.9 µM | [5] 9.81 µM | CD38, CD38 (gene 952) 7.55 µM | CD40, CD40 (gene 958) 8.3 µM | CD69, CD69 (gene 969) 8.69 µM | [6] 10.6 µM | [7] 8.69 µM | [8] 13.8 µM | [9] 10.4 µM | [10] 10.4 µM | [11] 5.78 µM | [12] 9.48 µM

NC(=O)N(O)[C@@H]1C=C[C@H](Oc2cccc(Oc3ccc(F)cc3)c2)C1
active: [2] 8.49 µM | CD38, CD38 (gene 952) 26.3 µM | [11] 20 µM
inactive: [1] | [3] | [4] | [5] | CD40, CD40 (gene 958) | CD69, CD69 (gene 969) | [6] | [7] | [9] | [10] | [12]

CC[C@H](C)[C@@H](C(=O)O)n1sc2ccccc2c1=O
inactive: [1] | [3] | [4] | CD38, CD38 (gene 952) | CD40, CD40 (gene 958) | CD69, CD69 (gene 969) | [6] | [7] | [8] | [9] | [10] | [11] | [12]
active: [2] 32.2 µM | [5] 26.5 µM

Reference: PubChem BioAssay (EPA / NIEHS)
